RN4220 kill: kills Staphylococcus aureus RN4220; S. aureus RN4220 growth, OD600, 16 h; inhibition, % (no concentration beside the values); 330,000 tested, 0.33% active; in the data active means inhibition above about 85%;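 further: plate controls were untreated cells for no effect and reference antibiotic for full effect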
ugtP null kill: kills S. aureus RN4220 lacking UgtP | S. aureus RN4220 ugtP deletion, OD600 growth, 16 h | AID 1259309 | 330,000 tested, 0.54% active | growth inhibition, % (test concentration not listed); in the data active means growth inhibition above about 68%;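 further: plate controls were untreated wells for no effect and antibiotic for full effect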
Mtb hypoxia rep: reduces hypoxia-regulated biosensor signal in M. tuberculosis; 300,000 tested, 0.1% active; fluorescence inhibition, % (test concentration not listed); M. tuberculosis hypoxia-regulated fluorescent reporter, fluorescence; AID 1159583; in the data active means fluorescence inhibition mostly above about 23%, no sharp cut-off; inactive means mostly below about 17%
PfHsp40 yeast: rescue of PfHsp40-mediated yeast toxicity. growth rescue, % at 12.5 µM. 340,000 tested, 0.68% active. S. cerevisiae expressing PfHsp40, growth rescue, ATP luminescence; in the data active means growth rescue above about 28%, passing the limit was not always enough;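 further: yeast W303a lacking pdr1 and pdr3 grown in galactose medium; growth measured after three days at 30 °C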
VHR inh abs: blocks human VHR1 dual specificity phosphatase; inhibition, % at 13.3 µM; AID 1654; P51452; 290,000 tested, 0.52% active; recombinant VHR phosphatase, pNPP absorbance; in the data active means inhibition above about 50%
Target sequence (P51452 whole entry, looked up): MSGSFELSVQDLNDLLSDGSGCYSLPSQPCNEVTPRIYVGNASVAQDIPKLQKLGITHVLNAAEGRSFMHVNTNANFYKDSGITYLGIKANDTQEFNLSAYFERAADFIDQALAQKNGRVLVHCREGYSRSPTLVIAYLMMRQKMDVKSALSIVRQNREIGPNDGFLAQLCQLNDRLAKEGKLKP
PriA SSB inh: inhibitors of Klebsiella pneumoniae PriA binding to SSB C-terminal tail. AlphaScreen SSBct-PriA binding, biotinylated peptide. 430,000 tested, 0.6% active. inhibition, % at 33 µM; in the data active means inhibition mostly above about 37%, no sharp cut-off; inactive means mostly below about 20%;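 further: plate controls were negative control peptide for no effect and reference peptide for full effect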
Numbers without * were called inactive; / = not tested or not shown. Sampled rows, rich in hits. Any-hit rate of the full collection: about 1.8%.

SMILES	RN4220 kill	ugtP null kill	Mtb hypoxia rep	PfHsp40 yeast	VHR inh abs	PriA SSB inh
C(=N/Nc1nnc(-c2ccccc2)c(-c2ccccc2)n1)/c1ccncc1	/	/	/	/	/	-7
CCn1cc(CN2CCC(C(=O)Nc3cccc(-c4cccc(F)c4)c3)CC2)cn1	-4	-9	7	0	28	39*
O=C(O)CN1C(=O)c2cccc3c(Br)ccc1c23	2	0	4	-1	-4	1
Cc1ccc2ccc3cccc4ccc1c2c34	-8	100*	16	-1	/	-10
CC(C)(C)C(=O)Nc1ccc2c(c1)OCCOCCOc1cc(NC(=O)C(C)(C)C)ccc1OCCOCCO2	5	5	36*	-1	9	2
C#CCSc1nc2sc3c(c2c(=O)n1C)CCC3	8	-10	3	-1	58*	-10
CCOc1ccc(NC(=S)NC(=O)/C=C/c2ccco2)cc1	-1	73	/	0	10	0
CC(C)COc1ccc(C(=O)O)cc1	/	/	/	/	/	-14
CN1CCN(c2ccc(C(CC(N)=O)NC(=O)c3ccccc3)cc2[N+](=O)[O-])CC1 (stereo unspecified)	0	-2	2	37*	2	-3
Cc1ccc(-c2cc(CNC(=O)c3c(-c4ccccc4Cl)noc3C)no2)cc1	/	/	/	/	/	-1
CC[n+]1c(C=C2Sc3ccccc3N2C)ccc2cccc(C)c21	/	/	/	/	/	44
CC(C)C(=O)NC(c1ccccc1)c1cc([N+](=O)[O-])c2cccnc2c1O (stereo unspecified)	74	72	3	2	-8	43
CCCNS(=O)(=O)c1cc2c(cc1Br)CCN2C(=O)CC	3	4	-2	1	/	-2
COc1cccc(-c2nnc(NC(=O)c3cccc(F)c3)o2)c1	98*	98*	-2	-1	22	-3
CC(C)C(=O)NNC(=O)CC(=O)Nc1ccccc1C(=O)O	3	-1	2	40*	8	-4
CCCC(=NNc1ccc(Cl)cc1)c1cnnc(-c2ccccc2)n1	5	-1	6	/	/	-20
COc1ccccc1N1C(=O)c2cccc3c(C(=O)O)ccc(c23)C1=O	6	-2	-9	0	12	1
CCN(CCNS(=O)(=O)c1ccc2[nH]c(=O)sc2c1)c1ccccc1	-14	99*	6	0	15	16
OCCC1CN(CCCc2ccccc2)CCN1Cc1ccc(F)cc1 (stereo unspecified)	-3	3	9	2	56*	0
COc1ccc(-c2cc3c(=O)n(CC(=O)NC4CCN(Cc5ccccc5)CC4)ncn3n2)cc1	14	19	20	83*	13	1
O=S(=O)(Oc1ccc2ccccc2c1)c1ccc(Cl)cc1	/	/	/	/	/	-30
CCn1cc(C(=O)N2CCSC(c3ccccc3Cl)CC2)c(=O)c2ccc(C)nc21 (stereo unspecified)	/	/	/	/	/	-3
CC(=O)OCC1=C(C(=O)O)N2C(=O)C(NC(=O)CC(C)c3ccccc3)C2SC1 (stereo unspecified)	100*	94*	/	0	/	-1
COc1ccc(/C=C/C(=O)c2ccc([N+](=O)[O-])o2)cc1	/	/	/	0	/	-14
CCOCCCNC(=O)C1(O)c2cc(Br)ccc2NC(=O)N1c1ccc(OCC)cc1 (stereo unspecified)	-4	-3	4	51*	/	-1
Clc1ccc(-c2nc3ccccc3nc2-c2ccccc2)cc1	-5	89*	6	3	-1	-2
CCOC(=O)C1CCCN(C2=NC(=O)/C(=C/c3ccc(N(C)C)cc3)S2)C1 (stereo unspecified)	0	-3	9	-1	53*	-7
O=C(C1COc2ccccc2O1)N1CCN(c2ccccc2F)CC1 (stereo unspecified)	1	14	21	0	15	-11
CC(=O)NS(=O)(=O)c1ccc(NC(=O)c2cc(=O)[nH]cn2)cc1	/	/	/	/	/	-10
